What all share (assay): NCI-60 one-dose screen, 48 h (100 = growth as untreated, 0 = no growth, -100 = all killed)
Common to all, as to settings: 10 µM unless noted

In assay [1] the test system is NCI-H23 lung.
The subject of assay [2] is NCI-H226 lung.
In assay [3] the test system is NCI-H322M lung.
The subject of assay [4] is HOP-62 NSCLC.
The subject of assay [5] is NCI-H460 lung.
Assay [6] has as its system HOP-92 NSCLC.
Assay [7] has as its system NCI-H522 lung.
The test system of assay [8] is A549/ATCC NSCLC.
The subject of assay [9] is 786-0 renal.
For assay [10], the system named is COLO 205 colon.
Assay [11] deals with DU-145 prostate.
Assay [12] relates to K-562 leukemia.
For assay [13], the system named is MALME-3M melanoma.
Assay [14] concerns MDA-MB-231 breast.
The subject of assay [15] is RXF 393 renal.
The subject of assay [16] is SF-268 CNS.
Assay [17] has as its system SF-295 CNS.
The subject of assay [18] is SF-539 CNS.
For assay [19], the system named is UACC-257 melanoma.
Assay [20] concerns M14 melanoma.

This is part of a sample that, as a whole, favours compounds with a hit. Of some 83,000 tested, about 20% had one in any assay.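 Each cell line was grown in a 96-well plate and treated with one concentration of compound for 48 hours. Values below 10 were considered active.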 Values without a mark were called inactive. The source made the active and inactive calls.

Turning to `Cn1ncc2c(C(=O)c3ccc(F)cc3)nc(C(C)(C)C)nc21`, the growth in assay [1] is 95.8%; in assay [2] it was 101%; in [3], 97.8%; in [4], 94.8%; in assay [5], 101%; in assay [6], 56.4%. The growth in assay [7] is 91.8%; in assay [8], 91.9%; in assay [9] it was 101%; in assay [10], 108%; in [11], 102%; in [12], 104%. For the same compound, the growth in assay [13] was 89.7%; in assay [14] it was 102%; in [15], 94.1%; in [16], 97.3%; in [17] it was 99.6%; in assay [18], 97.1%. The growth in assay [19] was 94.3%; in assay [20], 100%.

As to `O=[N+]([O-])c1ccc(NC(=S)NNC(=S)Nc2ccc(Br)cc2)cc1`, the growth in assay [1] is 86.1%; in assay [2] it was 97.3%; in assay [3], 63.3%; in [4] it was 94.9%; in assay [5], 97.6%; in assay [6], 99.9%. The growth in assay [7] is 81.1%; in assay [8], 83.9%; in assay [9], 99.2%; in assay [10], 112%; in [11], 104%; in assay [12] it was 49.1%. For the same compound, the growth was 89.4% in [13]; 91.6% in [14]; 103% in assay [15]; 101% in assay [16]; 72.6% in [17]; 95.2% in assay [18]. Also, the growth in assay [19] is 95.2%; in assay [20] it was 87.9%.

For the compound `O=c1[nH][nH]c(-c2ccc(F)cc2)c1-c1nc2ccccc2s1`, the growth in assay [1] is 89.9%; in assay [2], 82.3%; in assay [3], 88.7%; in assay [4], 89.4%; in assay [5] it was 92.2%; in assay [6], 77.1%. Moreover, the growth is 92.9% in [7]; 111% in assay [8]; 107% in [9]; 113% in assay [10]; 104% in assay [11]; 98.1% in assay [12]. Also, the growth in assay [13] was 84%; in assay [14], 85%; in assay [15] it was 99.7%; in [16] it was 98.1%; in assay [17] it was 103%; in assay [18] it was 94.8%. Besides, the growth in [19] was 107%; in assay [20], 89.1%.

Take `O=C(/C=C/c1cccc(Br)c1)c1cccc(OCCCCOc2cccc(C(=O)/C=C/c3cccc(Br)c3)c2)c1`: the growth in assay [1] is 98%; in assay [2] it was 103%; in assay [3] it was 103%; in assay [4] it was 107%; in [5], 100%; in assay [6], 115%. Further, the growth in assay [7] is 98.1%; in assay [8], 98.8%; in assay [9], 106%; in [10], 115%; in [11] it was 109%; in assay [12] it was 90.1%. Moreover, the growth was 98% in assay [13]; 101% in [14]; 105% in [15]; 99.9% in [16]; 107% in [17]; 104% in [18]. Moreover, the growth was 109% in [19] and 93.9% in [20].

As to `Cc1cc2nc3c4cc(C#N)ccc4n(CCN(C)C)c3nc2cc1C`, the growth is -35% (active) in assay [1]; -21.5% (active) in assay [2]; -0.486% (active) in assay [3]; 4.29% (active) in [4]; -42.3% (active) in [5]; -19.1% (active) in [6]. The growth was -52.1% (active) in assay [7]; -67.2% (active) in assay [8]; 6.69% (active) in assay [9]; -82.7% (active) in assay [10]; 5.75% (active) in assay [11]; 3.51% (active) in assay [12]. Besides, the growth in [13] was -68% (active); in [14] it was 8.68% (active); in assay [15], -62.1% (active); in assay [16], -7.74% (active); in assay [17], -4.33% (active); in [18], -15.2% (active). Besides, the growth is -25.5% (active) in assay [19] and -83.3% (active) in [20].

For the compound `C#CCOc1ccc(-c2csc(NC(=O)C=C)n2)cc1NS(=O)(=O)c1cccc2c(N(C)C)cccc12`, the growth is 56.4% in [1]; 33.1% in assay [2]; 87.6% in assay [3]; 93.2% in assay [4]; 81.2% in assay [5]; 0.234% (active) in assay [6]. For the same compound, the growth in [7] is 29.9%; in assay [8], 65.4%; in [9], 8.71% (active); in [10], 67.6%; in assay [11] it was 44.6%; in [12] it was 9.26% (active). The growth was 62.5% in assay [13]; 31.7% in assay [14]; -6.3% (active) in [15]; 64.7% in assay [16]; 66.8% in assay [17]; 3.55% (active) in assay [18]. Besides, the growth in assay [19] is 68.6%; in assay [20], 31.9%.

For the compound `Cc1ccc2c(n1)C(=O)C(Cl)=C(Nc1cc(C(F)(F)F)cc(C(F)(F)F)c1)C2=O`, the growth in assay [1] is 86%; in assay [2], 84.3%; in assay [3], 105%; in assay [4] it was 118%; in assay [5], 95.9%; in assay [6] it was 92.4%. For the same compound, the growth was 37.4% in assay [7]; 101% in assay [8]; 80.3% in assay [9]; 92.5% in assay [10]; 95.3% in assay [11]; 4.18% (active) in [12]. Moreover, the growth is 47.9% in assay [13]; 87.1% in assay [14]; 74.5% in [15]; 87.1% in [16]; 95.7% in assay [17]; 93.9% in [18]. Also, the growth in assay [19] is 75.2%; in [20] it was 89.9%.

Take `COc1cc2cc(Oc3ccc(NC(=O)Nc4ccc(F)c(C(F)(F)F)c4)cc3)c(C)nc2cc1OCCN(C)C`: the growth in assay [1] was 102%; in [2], 104%; in assay [3], 102%; in assay [4], 104%; in assay [5] it was 101%; in assay [6] it was 69.8%. Further, the growth in [7] was 96.1%; in [8], 93.2%; in assay [9] it was 88.8%; in assay [10], 117%; in assay [11], 106%; in [12], 3.63% (active). Further, the growth is 92.7% in assay [13]; 103% in assay [14]; 76.5% in assay [15]; 98.5% in assay [16]; 104% in assay [17]; 102% in [18]. The growth was 105% in [19] and 95.7% in assay [20].
